Rows were chosen to be rich in hits. Some 19% of all compounds tested hit in one or more screens of this group.
TGFb SMAD3 inh: inhibitors of TGF-b signaling | HepG2 CAGA-GFP TGF-b/SMAD3 reporter, GFP fluorescence, 18 h; TGF-beta stimulated, 500 pg/mL final | 1.2% of 410,000 active | AID 588855 | Potency, µM (series often up to 46.1 µM), hits mostly inhibitors; further: nearly all actives have a fitted effect of over 65% in size
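Smad-responsive CAGA-GFP expression was quantified in HEPG2 cells exposed to compounds and 500 pg/mL final TGF-beta for 18 h at 37 degrees C; unstimulated wells defined full inhibition.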
TDP1 block: inhibitors of human tyrosyl-DNA phosphodiesterase TDP1; Q9NUW8; recombinant TDP1, AlphaScreen DNA substrate cleavage; Potency, µM (doses to about 130 µM), actives largely listed as inhibitors; 0.28% of 350,000 active; further: nearly all actives have a fitted effect of over 40% in size
Target sequence (Q9NUW8 whole entry, looked up): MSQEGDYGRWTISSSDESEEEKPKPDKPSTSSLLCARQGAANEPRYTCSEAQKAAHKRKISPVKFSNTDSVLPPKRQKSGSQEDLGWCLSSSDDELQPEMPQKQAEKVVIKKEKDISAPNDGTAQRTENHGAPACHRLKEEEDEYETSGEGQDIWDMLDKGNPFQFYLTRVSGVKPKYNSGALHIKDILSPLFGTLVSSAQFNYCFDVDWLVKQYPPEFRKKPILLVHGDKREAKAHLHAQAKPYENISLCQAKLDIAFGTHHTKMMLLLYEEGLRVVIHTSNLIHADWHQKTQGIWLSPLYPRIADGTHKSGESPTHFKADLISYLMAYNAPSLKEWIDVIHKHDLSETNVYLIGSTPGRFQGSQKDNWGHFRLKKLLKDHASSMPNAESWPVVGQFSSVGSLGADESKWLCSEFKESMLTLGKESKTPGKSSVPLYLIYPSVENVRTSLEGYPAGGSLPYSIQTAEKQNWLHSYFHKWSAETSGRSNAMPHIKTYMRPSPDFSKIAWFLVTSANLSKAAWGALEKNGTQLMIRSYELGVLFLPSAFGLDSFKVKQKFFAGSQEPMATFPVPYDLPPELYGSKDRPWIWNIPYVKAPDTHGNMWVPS
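Here, a 5' biotin and 3' phosphotyrosine-FITC DNA oligonucleotide reports Tdp1 activity: intact substrate bridges AlphaScreen beads, while cleavage leaves a 3' phosphate and drops signal. All incubations at room temperature.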
DT40 TDP1 no CPT: qHTS for Inhibitors of human tyrosyl-DNA phosphodiesterase 1 (TDP1): qHTS in cells in absence of CPT; DT40 Tdp1-/- hTDP1 cells, no CPT, ATP luminescence, 48 h; Potency, µM (titrated, usually from 46.2 µM), most hits filed as inhibitors; 15% of 420,000 active; AID 686978, 2013; further: nearly all actives have a fitted effect of over 55% in size
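Seeded 400 DT40-hTDP1 cells/well (vehicle DMSO, no 20 nM CPT); pinned compounds; ≥48 hr at 37 °C; CellTiter-Glo luminescence as viability measure.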
HepG2 tox: counter-screen for TGF-b inhibitors: cytotoxicity in HepG2 cells. HepG2 CAGA-GFP viability, ATP luminescence, 18 h. Potency, µM (series often up to 46.1 µM), actives largely listed as cytotoxic. 0.76% of 410,000 active. AID 588856
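HepG2 CAGA-GFP cells (1000/well, DMEM with 1% FBS) received compound, then TGF-beta at 500 pg/mL final, and were incubated 18 hours at 37 degrees C. Viability was read by CellTiter-Glo luminescence. Media-only wells were set as complete cell-killing and DMSO as no toxicity.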
TDP1 cell CPT: growth inhibition of DT40 Tdp1-/-;hTDP1 cells with camptothecin (screen for TDP1 inhibitors) | 12% of 420,000 active | AID 686979 | Potency, µM (top dose mostly 46.2 µM), actives largely listed as inhibitors | chicken DT40 Tdp1-/-;hTDP1 cells + 20 nM CPT, ATP luminescence, 48 h; further: nearly all actives have a fitted effect of over 55% in size
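Chicken DT40 Tdp1-/- cells stably complemented with human TDP1 were seeded at 400 cells/well in medium containing 20 nM camptothecin, exposed to pin-transferred compounds, and grown at 37 °C for at least 48 hr. Viability was read as ATP luminescence.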
IL1B secr inh: inhibitors of inflammasome signaling (IL-1 beta secretion); THP-1 LPS/ATP IL-1B secretion, AlphaLISA, 16 h; active compounds read low; activity change, % at 57.5 µM; 4.7% of 360,000 active; AID 743279; in the data active means activity change below about -50%; inconclusive means mostly about -30% to -49%
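Secreted IL-1B measured by AlphaLISA bead assay after 16 h compound exposure of THP-1 cells; compounds (final up to 57.5 uM) added 1 h before LPS (250 ng/mL) and ATP (1.25 mM) stimulation; lower signal means less secretion.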
Numbers stand for hits; – = inactive; ? = inconclusive; · = no result given; ! = repeats disagree. Unless noted, the call rests on the fitted dose curve; in most records, active means well fitted curve in the direction sought with a large enough effect; inconclusive means small, poorly fitted or top-dose-only effect, or another doubt; inactive means no such curve, though single readings can be large; an effect the other way counts as inactive or inconclusive.

SMILES	TGFb SMAD3 inh	TDP1 block	DT40 TDP1 no CPT	HepG2 tox	TDP1 cell CPT	IL1B secr inh
CCc1ccc(OCC(=O)N(Cc2ccc(C)cc2)Cc2ccco2)cc1	?	–	20.6µM	–	?	·
CCCC(=O)NNC(=O)CCC(=O)Nc1ccccc1Cl	–	–	–	–	–	–
CC(C)OCCCNc1ncnc2sc3c(c12)CCCC3	?	–	23µM	–	21µM	·
Cn1c(=O)c2cc(NC(=S)NC3CC3)ccc2n1C/C=C/c1ccccc1	–	·	–	–	–	–
Clc1cc(Cl)cc(Cl)c1	·	–	·	·	·	·
Cc1ccccc1NC(=O)CSc1ccc(-c2cccs2)nn1	–	–	23µM	–	?	·
N#Cc1ccc[n+](CC(=O)c2ccc(NC(=O)c3ccccc3)cc2)c1	–	–	–	–	10µM	–
CCCS(=O)(=O)NCCc1sc2nc(-c3ccc(Cl)cc3)nn2c1C	?	–	8.2µM	–	5.2µM	·
COC(=O)C(Cc1ccc(OC(=O)c2ccc(C(F)(F)F)cc2)cc1)N1Cc2ccccc2C1=O (configuration not stated)	–	–	18.4µM	–	16.4µM	–
COc1ccc(NC(=O)CCN2CCN(c3ccc(F)cc3)CC2)cc1	–	·	?	–	23.1µM	–
Cc1ccc(S(=O)(=O)N2CCCCC2)cc1C(=O)Nc1ncn[nH]1	·	50µM	·	·	·	·
CC(C)N(Cc1ccccc1)C(=O)C1CCN(c2ncnc3c2nc2n3CCCCC2)CC1	–	–	18µM	–	?	–
Cc1cc(NC(=O)c2ccc3nccnc3c2)ccc1Br	–	–	?	–	?	–
COc1ccc(OC)c(CCNC(=O)Cn2cccc2C(=O)c2ccccc2)c1	–	–	?	–	7.31µM	–
CCOc1cc(-c2ccc3c(c2)OCO3)cc(=O)c2c(C)oc(C)c12	·	–	·	·	·	·
NCCO	·	–	–	·	–	·
NS(=O)(=O)c1ccc(CNC(=O)c2cc(-c3ccccc3)nc3ccccc23)cc1	–	–	–	–	–	–
Cc1ccc2nc(CCl)[n+]([O-])c(-c3ccccc3)c2c1	–	·	16µM	–	26µM	?
CCN(CC)CCCNC(=O)C1CCN(S(=O)(=O)CC)CC1	–	–	–	–	–	·
CC(C)Oc1ccc(CNC(=O)Cn2nc(N3CCN(c4ccccc4)CC3)ccc2=O)cc1	?	–	?	–	?	·
CN(c1ccc(F)cc1)S(=O)(=O)c1ccc(Cl)c(C(=O)Nc2ccncc2)c1	?	·	13µM	–	18µM	–
Cc1ccc(Cl)cc1NC(=O)c1ccc(NC(=O)N2CCSc3ncccc32)cc1	–	–	21µM	–	?	·
Cc1nc(NC(=O)c2ccccc2)sc1-c1csc(Nc2cccc(Cl)c2)n1	·	–	·	·	·	·
COc1ccc(/C=C(\C#N)C(=O)N2COCC2(C)C)cc1	–	·	–	–	–	–
CO[C@H]1/C=C\O[C@@]2(C)Oc3c(C)c(O)c4c(O)c(c(C=NN5CCN(C6CCCC6)CC5)c(O)c4c3C2=O)NC(=O)C(C)=CC=C[C@H](C)[C@H](O)[C@@H](C)[C@@H](O)[C@@H](C)[C@H](OC(C)=O)[C@H]1C	11µM	·	3.2µM	–	5.6µM	·
SMILES	TGFb SMAD3 inh	TDP1 block	DT40 TDP1 no CPT	HepG2 tox	TDP1 cell CPT	IL1B secr inh
CN1C=CC(=O)[C@@H](O)[C@H]1c1ccccc1Br	–	·	–	–	–	–
O=C(CN1C(=O)CCOc2ccccc21)Nc1ccc(Cl)c(S(=O)(=O)N2CCOCC2)c1	–	–	?	–	–	–
CN(C(=O)COC(=O)c1cnc(Cl)c(Cl)c1)C1CCCCC1	–	–	–	–	–	-96.2
O=C(Cn1c(-c2ccccc2)c[n+]2ccsc12)c1ccc(Br)cc1	–	–	3.3µM	–	7.3µM	-86
CCOc1ccccc1NC(=O)CN(C)S(=O)(=O)c1ccc2[nH]c(=O)oc2c1	–	–	–	–	–	–
Cc1cc(C)c2nc(-c3cccc(Cl)c3)c(C)c(C(=O)N3CCOCC3)c2c1	–	–	?	–	?	-82.3
O=C(O)c1ccccc1N/N=C/C1=C(N2CCOCC2)C(=C\c2ccccc2)/CC1	–	–	12µM	–	21µM	–
CCN1CCC(N(Cc2cccc(OC)c2)C(=O)Nc2cccc(C)c2C)CC1	–	–	23.1µM	–	?	·
O=C(CNC(=O)c1ccccc1)N/N=C/c1ccc([N+](=O)[O-])s1	11.2µM	–	?	14.1µM	?	?
Cc1ccc(-c2nc3c4ccccc4[nH]c(=O)n3n2)cc1	–	–	?	–	?	·
CCOc1ccc(Nc2cc(C)c(C#N)c3nc4ccccc4n23)cc1	–	·	–	–	?	·
CCC(C)(C)C	·	–	·	·	·	·
c1ccc(Nc2nc(Nc3ccccc3)nc(N3CCNCC3)n2)cc1	?	–	?	–	?	-71
O=C(CSc1nc2ccccc2c(=O)n1-c1ccc(F)cc1)Nc1ccc(Cl)c(S(=O)(=O)N2CCOCC2)c1	?	–	16µM	–	?	–
Cc1ccc(-n2c(=O)c3c(c4cc(C)ccc4n3C)n(CC(=O)NCC3CCCO3)c2=O)cc1 (configuration not stated)	–	–	?	–	?	–
CC(=O)[C@@]1(O)CC[C@H]2[C@@H]3CCC4=CC(=O)CC[C@]4(C)[C@H]3[C@@H](O)C[C@@]21C	–	–	–	–	–	–
Cc1ccc(NC(=O)CN2C(=O)COc3ccc(S(=O)(=O)N4CCCCCC4)cc32)cc1Cl	10µM	–	15µM	–	21µM	·
CC(C)(C)OC(=O)n1cc(C(=O)c2ccccc2O)cn1	–	–	–	–	–	–
